Assay [1] addresses Pyruvate kinase PKM (Homo sapiens) (UniProt P14618). As to the kind of experiment: qHTS Assay for Activators of Human Muscle Pyruvate Kinase (AID 954; active = well fitted curve in the direction sought with a large enough effect, not every such curve was filed as active). In outline:
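PKM2, human, >95% pure, 0.1 nM; PEP 0.5 mM (Km), ADP 0.1 mM; 50 mM imidazole pH 7.2, 50 mM KCl, 0.01% Tween 20, 0.05% BSA; 1 h RT; luciferase luminescence readout.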
Background: qHTS replaces the single test concentration by a dilution series.

Assay [2] in a line: Cell Viability - LYMP1-002 - Assay at 16 hr (AID 948). In outline:
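ATP luminescence (CellTiter-Glo) was measured after 16 hr compound exposure at 37 C of 2500 lymphoblastoid LYMP1-002 cells per well. Concentration-response curves were fitted with the Hill equation to give AC50.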

Assay [3] in a line: MultiTox-Fluor Cytotoxicity Assay - LYMP1-002 - Live Cells (AID 955).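 Note: cells exposed to compound for 16 hours.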 Summed up: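 After 16 h compound exposure at 37 C, live LYMP1-002 lymphoblastoid cells (2500/well) were quantified by cleavage of cell-permeant GF-AFC substrate, read at 405/510 nm after 60 min. Concentration-response fitted with Hill equation for AC50.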
Assay [4] can be described thus: MultiTox-Fluor Cytotoxicity Assay - LYMP1-002 - Dead Cells (AID 960). Note: nearly all actives have a fitted effect of over 60% in size. Summed up: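 Dead-cell fluorescence (Ex/Em 485/520) after 16 h compound exposure at 37 C of LYMP1-002 lymphoblastoid cells in complete medium; AC50 by Hill equation, with data scaled between DMSO and 15 uM tetraoctylammonium bromide.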
Assay [5] in a line: MultiTox-Fluor Cytotoxicity Assay - LYMP1-003 - Dead Cells (AID 961). Note: nearly all actives have a fitted effect of over 70% in size. Note: potency is the fitted concentration of half-maximal effect. Summed up:
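LYMP1-003 lymphoblastoid, 2500 cells/well, 5 hr settle then 16 hr cpd at 37 C; MultiTox-Fluor reagent 60 min RT; Ex/Em 485/520 dead-cell signal; norm. DMSO = 0%, 15 uM tetraoctylammonium bromide = 100%; Hill AC50.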

Assay [6] is described as follows: MultiTox-Fluor Cytotoxicity Assay - LYMP1-003 - Live Cells (AID 962).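 Note: cells exposed to compound for 16 hours at 37 °C; cytotoxic hits lower the live-cell protease signal.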 Summed up: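 Live-cell protease activity (GF-AFC substrate, 405/510 nm, 60 min at room temperature) after 16 h, 37 C compound exposure of human lymphoblastoid LYMP1-003 cells; concentration-response fitted to the Hill equation for AC50.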
Assay [7] can be described thus: Cell Viability - LYMP1-003 - Assay at 24 hr (AID 963). In outline:
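Concentration-response qHTS: ATP loss measured by CellTiter-Glo luminescence after 24 h compound exposure at 37 C. Cells were LYMP1-003 human lymphoblastoid, 2500 per well. AC50 derived via standard Hill equation modeling.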

The nature of assay [8]: Cell Viability - LYMP2-003 (AID 965).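 Note: cells exposed to compounds for 24 h before reading; nearly all actives have a fitted effect of over 50% in size.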 Summed up:
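CellTiter-Glo luminescence quantified ATP loss after 24 h compound treatment of LYMP2-003 lymphoblastoid cells at 37 C. Titration series were fitted with the standard Hill equation to give AC50.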

Assay [9] in a line: Cell Viability - LYMP2-004 (AID 966). Note: nearly all actives have a fitted effect of over 65% in size. In outline: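 AC50 values come from Hill modelling of concentration-dependent loss of intracellular ATP, measured by CellTiter-Glo luminescence. Human LYMP2-004 lymphoblastoid cells (2500/well) were exposed to compound for 24 h at 37 C.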
The nature of assay [10]: Cell Viability - LYMP2-009 (AID 968). Note: series mostly up to about 92 µM; nearly all actives have a fitted effect of over 55% in size.
A short description of assay [11]: Cell Viability - LYMP2-013 (AID 970). Note: series mostly up to about 92 µM; nearly all actives have a fitted effect of over 55% in size. In outline:
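qHTS cytotoxicity: ATP-dependent luminescence (CellTiter-Glo, 30 min room temperature) read after 24 h compound exposure at 37 C of 2500 LYMP2-013 lymphoblastoid cells per well. Concentration-response fitted with Hill equation to give AC50.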

Assay [12] in a line: Cell Viability - LYMP2-015 (AID 971). Note: nearly all actives have a fitted effect of over 55% in size. In outline:
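Cytotoxicity readout: decrease in intracellular ATP (CellTiter-Glo luminescence) in 2500 LYMP2-015 lymphoblastoid cells/well after 24 h compound exposure at 37 C. Concentration-response data fitted with the standard Hill equation to give AC50.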

Assay [13] is described as follows: Cell Viability - LYMP2-017 (AID 972). Note: series mostly up to about 92 µM; nearly all actives have a fitted effect of over 55% in size. In outline:
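CellTiter-Glo luminescence (cellular ATP, 30 min RT) measured cytotoxicity after 24 hr compound treatment at 37 C. Cells were a human lymphoblastoid line, LYMP2-017, plated at 2500/well and incubated 5 hr first; concentration-response fitted with Hill equation for AC50.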

The nature of assay [14]: Cell Viability - LYMP2-019 (AID 973). Note: nearly all actives have a fitted effect of over 55% in size. In outline: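 AC50 values come from Hill-equation fits of luminescent intracellular ATP (CellTiter-Glo, 30 min, room temperature) following 24 h compound exposure at 37 C. Cells: LYMP2-019 lymphoblastoid line, 2500 per well, in complete culture medium.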
A short description of assay [15]: Cell Viability - LYMP2-021 (AID 974). Note: nearly all actives have a fitted effect of over 55% in size. Summed up:
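AC50 values come from Hill-equation fits to CellTiter-Glo luminescence (ATP content), read after 24 hour compound exposure at 37 C of 2500 LYMP2-021 lymphoblastoid cells/well; tetraoctylammonium bromide as positive control.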

Assay [16] in a line: Cell Viability - LYMP2-023 (AID 975). Summed up:
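Intracellular ATP, read by CellTiter-Glo luminescence, reports viability after 24 hr compound exposure at 37 C. 2500 lymphoblastoid cells/well (LYMP2-023) seeded 5 hr beforehand; Hill fits give AC50; positive control tetraoctylammonium bromide.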

A short description of assay [17]: Cell Viability - LYMP2-025 (AID 976). Note: series mostly up to about 92 µM. In outline:
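Cytotoxicity read as loss of intracellular ATP (luciferase luminescence) after 24 h compound treatment at 37 C. Uses LYMP2-025 lymphoblastoid cells in 1536-well format; Hill-equation modelling gives AC50; tetraoctylammonium bromide as positive control.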

A short description of assay [18]: Cell Viability - LYMP2-002 (AID 977). Note: series mostly up to about 92 µM. Summed up:
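Human lymphoblastoid cells, 2500/well, complete medium; 5 h 37 C settle; compound 24 h 37 C; CellTiter-Glo, 30 min RT; luminescence. Decrease in ATP = cytotoxicity; AC50 via Hill equation.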

Assay [19] can be described thus: Cell Viability - LYMP1-003 - Assay at 40 hr (AID 964). Note: series mostly up to about 92 µM; nearly all actives have a fitted effect of over 60% in size. Summed up:
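Viability is taken as cellular ATP, read by CellTiter-Glo luminescence after 40 h of compound exposure at 37 C. Cells: human lymphoblastoid line LYMP1-003 at 2500/well; AC50 values derived by Hill-equation fitting of concentration-response data.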

Assay [20] in a line: Cell Viability - LYMP2-005 (AID 967). Note: series mostly up to about 92 µM. Summed up:
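LYMP2-005 human lymphoblastoid cells (2500/well) were treated with compounds for 24 h at 37 C. Intracellular ATP was then measured by CellTiter-Glo luminescence after 30 min at room temperature. AC50 values came from Hill-equation fits of qHTS concentration-response data.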

The structures appear in SMILES notation. Records with an inconclusive call do not appear. Activity calls are given as the source filed them. Unless noted, calls come from the whole dose curve; as a rule, active = well fitted curve in the direction sought with a large enough effect; inconclusive = small, poorly fitted or top-dose-only effect, or another doubt; inactive = no such curve, though single readings can be large; an effect the other way counts as inactive or inconclusive.

Chain of Pyruvate kinase PKM (Homo sapiens) (P14618 whole entry, looked up): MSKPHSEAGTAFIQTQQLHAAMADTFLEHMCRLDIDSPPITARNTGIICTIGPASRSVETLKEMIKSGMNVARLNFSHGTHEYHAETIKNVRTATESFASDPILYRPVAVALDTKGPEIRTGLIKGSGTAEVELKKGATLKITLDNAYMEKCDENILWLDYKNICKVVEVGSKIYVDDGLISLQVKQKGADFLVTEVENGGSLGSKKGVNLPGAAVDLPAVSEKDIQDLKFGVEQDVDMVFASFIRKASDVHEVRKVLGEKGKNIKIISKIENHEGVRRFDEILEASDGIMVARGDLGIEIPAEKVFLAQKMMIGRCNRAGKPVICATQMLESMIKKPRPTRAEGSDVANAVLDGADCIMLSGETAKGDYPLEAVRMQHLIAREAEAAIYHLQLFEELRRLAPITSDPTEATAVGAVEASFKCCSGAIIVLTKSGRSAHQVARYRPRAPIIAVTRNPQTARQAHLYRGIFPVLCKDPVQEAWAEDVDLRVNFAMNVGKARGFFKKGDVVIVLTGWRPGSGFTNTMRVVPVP

Consider `NC(N)=NCc1cccc(I)c1`, for which the outcome in assay [1] was inactive.
On to `COc1ccc(C(Cl)=C(c2ccc(OC)cc2)c2ccc(OC)cc2)cc1`, for which the outcome in [2], in [3], in assay [4], in [6], in assay [7] and in assay [8] was inactive. Further, the compound was called inactive in [9], in assay [10], in [11], in assay [12], in [13] and in assay [14]. Besides, the call in assay [15], in assay [16], in assay [17] and in [18] was inactive. Moreover, the Potency entry in assay [5] was “inactive”.
On to `Oc1c(Cl)cc(Cl)c(Cl)c1Cc1c(O)c(Cl)cc(Cl)c1Cl`, for which the outcome in [2] and in [7] was inactive. In assay [5], the Potency is 50.1 µM (active).
On to `CCOc1ccc(NC(C)=O)cc1`, for which the compound was classed as inactive in assay [2], in assay [3], in [4], in [6], in assay [7] and in [19]. Besides, the compound was classed as inactive in [8], in [9], in [20], in assay [10], in assay [11] and in assay [12]. Further, the outcome in [13], in [14], in assay [15], in assay [16], in assay [17] and in assay [18] was inactive. Besides, the Potency result in [5] is “inactive”.
On to `CCOc1ccccc1C(N)=O`, for which the compound was classed as inactive in assay [2], in assay [3], in assay [4], in assay [6], in assay [7] and in assay [19]. Besides, the compound was classed as inactive in assay [8], in assay [9], in assay [20], in [10], in assay [11] and in [12]. In addition, the compound was called inactive in assay [13], in assay [14], in [15], in assay [16], in assay [17] and in assay [18]. For the same compound, the Potency entry in [5] was “inactive”.
Consider `COc1ccc(C(=O)c2ccccc2)c(O)c1`, for which the outcome in assay [2], in assay [3], in [4], in assay [6], in assay [7] and in [19] was inactive. Besides, the compound was classed as inactive in assay [8], in assay [9], in [20], in assay [10], in [11] and in assay [12]. Further, the compound was classed as inactive in assay [13], in assay [14], in assay [15], in assay [16], in [17] and in [18]. The Potency entry in assay [5] is “inactive”.
As to `NS(=O)(=O)Cc1noc2ccccc12`, in [1], the result was inactive.
As for `OC[C@H]1O[C@@H]2O[C@H]3[C@H](O)[C@@H](O)[C@@H](O[C@H]4[C@H](O)[C@@H](O)[C@@H](O[C@H]5[C@H](O)[C@@H](O)[C@@H](O[C@H]6[C@H](O)[C@@H](O)[C@@H](O[C@H]7[C@H](O)[C@@H](O)[C@@H](O[C@H]8[C@H](O)[C@@H](O)[C@@H](O[C@H]1[C@H](O)[C@H]2O)O[C@@H]8CO)O[C@@H]7CO)O[C@@H]6CO)O[C@@H]5CO)O[C@@H]4CO)O[C@@H]3CO`, the result in assay [2], in assay [3], in assay [4], in [6], in assay [7] and in assay [19] was inactive. Also, the result in assay [8], in assay [9], in assay [10], in assay [11], in [12] and in assay [13] was inactive. Besides, the compound was called inactive in assay [14], in assay [15], in [16], in assay [17] and in assay [18]. Further, in [5], the Potency entry is “inactive”.
Turning to `NC(=O)c1ccccc1O`, the compound was called inactive in [2], in assay [3], in [4], in [6], in assay [7] and in assay [19]. Moreover, the result in assay [8], in [9], in [20], in assay [10], in assay [11] and in assay [12] was inactive. The outcome in assay [13], in assay [14], in assay [15], in [16], in assay [17] and in assay [18] was inactive. Also, in assay [5], the Potency entry is “inactive”.
As for `CCCN(CCC)S(=O)(=O)c1ccc(C(=O)O)cc1`, the compound was called inactive in assay [2], in assay [3], in [4], in assay [6], in assay [7] and in assay [19]. Moreover, the call in assay [8], in assay [9], in assay [20], in [10], in [11] and in [12] was inactive. The call in [13], in assay [14], in [15], in [16], in assay [17] and in assay [18] was inactive. In assay [5], the Potency entry was “inactive”.
